Test results from PubChem BioAssay AID2546 (National Center for Advancing Translational Sciences (NCATS), 2010).
Screen size: about 310,000 compounds; about 11,000 (3.5%) were called active. About 8% were inconclusive and are not listed. This excerpt belongs to a sample that is enriched for actives. Unmarked numbers belong to inactive results. Calls follow the shape of the dose curve; as a rule, active = well fitted inhibition curve with a large enough effect; inconclusive = small, poorly fitted or top-dose-only effect, or effect the other way; inactive = flat fitted curve, though single readings scatter.

Experiment: VP16 counterscreen qHTS for inhibitors of ROR gamma transcriptional activity;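 also: Gal4-VP16 expression switched on by copper sulfate through the metallothionein promoter; nearly all actives have a fitted effect of over 50% in size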
Settings: Drosophila S2 Gal4-VP16 UAS-luciferase, luminescence, 20 h; series mostly up to 53.6 µM; activity, negative = inhibition: at the top concentration
Text: NIH Molecular Libraries Probe Production Network [MLPCN]
NIH Chemical Genomics Center [NCGC]
Assay Provider: Dan Littman, New York University
The retinoic acid-related orphan receptor (ROR) gamma is a transcription factor that has a central role in the differentiation of Th17 cells, a subset of T helper cells that secrete the inflammatory cytokines IL-17, IL-17F, and IL-22. Th17 cells have been implicated in graft versus host disease, autoimmune disease and asthma. ROR gamma is induced in naive T helper cells in the presence of TGF-beta combined with IL-6, IL-21, or IL-23, and thereafter directs the expression of the Th17 lineage cytokines. To identify nonspecific inhibitors, a Drosophila Schneider cell line was stably transfected with two vectors: a gene expressing a fusion of the Gal4 DNA binding domain and VP16 transactivation domain under the control of the metallothionine promoter and a Photinus luciferase reporter regulated by the Gal4 binding site enhancer, UAS. […] Small molecule inhibitors that inhibit components common to the RORgt and VP16 assays, such as the Gal4 DNA binding domain or the UAS luciferase reporter, will be active in both assays and thus scored as nonspecific.
For screening, 600 cells in 4 uL/well were dispensed into white solid 1536-well plates (Grenier) using a solenoid-based dispenser. Following transfer of 23 nL compound or DMSO vehicle by a pin tool, the plates were incubated 1 hr at ambient temperature, and 1 uL/well copper sulfate (700 uM final concentration) was added. The plates were centrifuged 15 s at 1000 RPM and incubated 20 hr at ambient temperature. After addition of 1.5 uL Photinus luciferase detection reagent, the plates were incubated 10 min at ambient temperature and then read by a ViewLux (Perkin Elmer) to detect luminescence.
% is scaled to controls: 0 for no effect and ±100 for the full control effect; potency is read from the fitted curve at half-maximal effect.

Compound | Potency | activity, negative = inhibition
O=C1CCc2cccc3c2N1CC3 | – | -7.75%
C=CC#N | – | 10.3%
CCCCn1c(=O)c(C(=O)Nc2ccccc2Cl)c(O)c2ccccc21 | – | 26.2%
c1ccc2sc(SNC3CCCCC3)nc2c1 | – | 2.39%
C[C@@H]1C[C@H]2CC[C@H](O2)[C@H](C)C(=O)O[C@@H](C)C[C@@H]2CC[C@@H](O2)[C@@H](C)C(=O)O[C@H](C)C[C@H]2CC[C@H](O2)[C@H](C)C(=O)O[C@@H](C)C[C@@H]2CC[C@@H](O2)[C@@H](C)C(=O)O1 | 1 µM (active) | –
CC(=O)[O][Sn]([c]1ccccc1)([c]1ccccc1)[c]1ccccc1 | 3.55 µM (active) | –
C[C@]12O[C@H](C[C@@]1(O)C(=O)O)n1c3ccccc3c3c4c(c5c6ccccc6n2c5c31)CNC4=O | – | -2.92%
Cc1cccc([C@H](C)c2cnc[nH]2)c1C | – | 3.21%
COC(=O)N1C(c2ccccc2)C1c1ccccc1 (centres undefined) | – | 9.71%
N#Cc1c(Cl)c(Cl)c(Cl)c(C#N)c1Cl | 1.78 µM (active) | –
C/C(=C\C=C/[C@@H](C)C(=O)O)[C@H]1CN[C@H](C(=O)O)[C@@H]1CC(=O)O | – | -2.02%
CCCCCCCCc1[se]c2ccccc2c1Br | – | -0.332%
N#CCCCl | inactive | –
CCN1C[C@]2(C)CC[C@H](O)[C@@]34[C@@H]5CC6[C@@H](OC)C[C@@](O)([C@@H]5[C@@H]6O)[C@H](C[C@@H]23)[C@H]14 | – | 2.08% [at 17 µM]
COc1cccc(N2C(=O)NC(=O)/C(=C\c3ccc([N+](=O)[O-])s3)C2=O)c1 | – | -11.7%
COC1=C[C@]23CCCN2CCc2cc4c(cc2[C@@H]3[C@@H]1O)OCO4 | – | -7.05%
COc1cc(-n2c(=S)[nH]c3ccc(C)cc3c2=O)c(Cl)cc1Cl | 5.62 µM (active) | –
CNC(C)[C@@H](O)c1ccccc1 (some centres undefined) | – | 9.08%
CC(C)(O)c1[se]c2ccccc2c1I | – | -17.8%
Clc1ccc([C@@H]2C[C@H]3CC[C@@H]2N3)cn1 | – | 5.01%
c1ccc(CN2CC[C@@]3(CCCNC3)C2)cc1 | – | -2.59%

Compound | Potency | activity, negative = inhibition
Cc1nc2ccccn2c1P(=S)(N1CCCCC1)N1CCCCC1 | 11.2 µM (active) | –
COc1cccc(-c2nc3ccc(N4CCN(C)CC4)cc3[nH]2)c1 | 2 µM (active) | –
O=C1NC(=O)N(c2ccccc2)C(=O)/C1=C/c1ccc([N+](=O)[O-])s1 | – | 6.23%
CN1CCN(c2cc(N3CCNCC3)ccc2[N+](=O)[O-])CC1 | – | -5.63%
O=C(Nc1cccc(F)c1)N1CC[C@@]2(CCCN(C(=O)Oc3ccccc3)C2)C1 | – | -13.3%
CCCCC/C=C\C/C=C\C/C=C\C/C=C\CCCCCC(=O)NCCO | inactive | –
CN1CCN(C(=O)O[C@@H]2c3nccnc3C(=O)N2c2ccc(Cl)cn2)CC1 | – | -7.9%
Cc1cccc(N2C(=O)NC(=O)/C(=C\c3cnn(-c4ccccc4)c3)C2=O)c1 | 12.6 µM (active) | –
CC1=CC(=O)C2=C(C)C[C@H](O)[C@H]3[C@H](C)C(=O)O[C@@H]3C12 (some centres undefined) | – | -4.17%
CC(Cl)Cl | – | 4.63%
COc1ccc(C2Oc3c(I)c(OC)cc(OC)c3CC2O)cc1OC (centres undefined) | – | 7.75%
C=CCSSCC=C | – | -13.7%
O=C(N/N=C/c1ccc([N+](=O)[O-])o1)c1cc([N+](=O)[O-])cc([N+](=O)[O-])c1O | – | -5.16%
COC([CH2][Hg])CNC(=O)c1ccccc1OCC(=O)O (centres undefined) | – | 3.54%
CC(C)(Cc1c[nH]c2ccc(Cl)cc12)NCCOc1ccccc1OCC1CC1 | 15.8 µM (active) | –
CCCCCCCCCCCCCC(=O)O[C@@H]1[C@@H](C)[C@@]2(O)[C@@H](C=C(CO)C[C@]3(O)C(=O)C(C)=C[C@@H]23)[C@@H]2C(C)(C)[C@]12OC(C)=O | – | -3.2%
N[C@H](Cc1o[nH]c(=O)c1Cl)C(=O)O | – | -10.8%
N#CC(C#N)=Cc1cc(O)c(O)c([N+](=O)[O-])c1 | 22.4 µM (active) | –
CCCCC/C=C\C/C=C\C/C=C\C=C\[C@H](CCCC(=O)O)OO | – | -1.54%
CC[N+](C)(CC)CCC[n+]1c(-c2ccccc2)c2cc(N)ccc2c2ccc(N)cc21 | 2.51 µM (active) | –
Clc1ccccc1 | – | -4.14%

Compound | Potency | activity, negative = inhibition
N[C@H](C(=O)O)c1cc(=O)[nH]o1 | – | -10.3%
ClC(Cl)=C(Cl)C(Cl)=C(Cl)Cl | – | 2.07%
c1ccc(N2CC[C@@]3(CCCNC3)C2)nc1 | – | -11.8%
Fc1ccc(C(OCCN2CCN(C/C=C\c3ccccc3)CC2)c2ccc(F)cc2)cc1 | 15.8 µM (active) | –
CC(C)(C)C(O)(CCc1ccc(Cl)cc1)Cn1cncn1 (centres undefined) | – | -6.68%
N#Cc1cc(Br)c(O)c(Br)c1 | – | -13.2%
NC[C@H](O)c1ccc(O)cc1 | – | 4.06% [at 17 µM]
C[C@H]1C/C=C/[C@@H]2[C@@H]3O[C@]3(C)[C@@H](C)[C@H]3[C@H](Cc4ccccc4)NC(=O)[C@]32OC(=O)O/C=C/[C@](C)(O)C1=O | – | 2.16%
CCCCC(=O)N/N=C/c1c(O)n(CC)c(=S)n(CC)c1=O | 3.16 µM (active) | –
Nc1ccc(-c2ccc(N)c(N)c2)cc1N | – | 15.7%
C[C@@H]1C[C@@H]2O[C@H]2/C=C\C=C\C(=O)Cc2c(Cl)c(O)cc(O)c2C(=O)O1 | 12.6 µM (active) | –
CN1C2CC3CC1C(O3)C2O (centres undefined) | – | 7.32%
c1ccc(CCCCN2CCC(c3ccccc3)CC2)cc1 | – | 16%
c1csc(CN2CCCC3(CCNCC3)C2)n1 | – | 5.75%
COC1CC(OC2CC[C@@]3(C=O)C4CC[C@]5(C)C(C6=CC(=O)OC6)CC[C@@]5(O)C4CC[C@]3(O)C2)OC(C)C1O (some centres undefined) | – | 16.8%
CN1CCCC(=C(c2cccs2)c2cccs2)C1 | – | -0.628%
BrC1C(Br)C(Br)C(Br)C(Br)C1Br (centres undefined) | 7.94 µM (active) | –
C1CC[C@H]([C@@]23C[C@H](C[C@H]4CCCN[C@H]42)[C@@H]2CCCCN2C3)NC1 | – | -7.87%
CCCCCn1c(=O)c(C(=O)NCc2ccccn2)c(O)c2ccccc21 | 17.8 µM (active) | –
COc1cc2c(cc1OC)[C@@H]1C(=O)c3ccc(O)c(CC=C(C)C)c3OC1CO2 (some centres undefined) | – | -2.2%
Cc1ccc(NC(=O)CN(C)CC(=O)Nc2cccc(F)c2)cc1[N+](=O)[O-] | 4.47 µM (active) | –

Compound | Potency | activity, negative = inhibition
CCN(CC)c1nc(C)cc(OP(=S)(OC)OC)n1 | – | -2.31%
CN[C@@H]1C[C@H]2O[C@@](C)([C@@H]1OC)n1c3ccccc3c3c4c(c5c6ccccc6n2c5c31)C(=O)NC4 | – | -1.08% [at 10 µM]
CC(=O)c1c(O)c(C)c(O)c(Cc2c(O)c3c(c(C(=O)/C=C\c4ccccc4)c2O)OC(C)(C)C=C3)c1O | – | -0.988%
CCCCC(=O)N/N=C/c1c(O)n(-c2ccccc2)c(=O)[nH]c1=O | – | 1.03%
CCCCCn1c(=O)c(C(=O)Nc2c(C)n(C)n(-c3ccccc3)c2=O)c(O)c2ccccc21 | – | -11.3%
C[C@H]1CC[C@@]2(NC1)O[C@@H]1C[C@H]3[C@@H]4CC=C5C[C@@H](O)CC[C@]5(C)[C@@H]4CC[C@]3(C)[C@@H]1[C@@H]2C | – | -5.63% [at 17 µM]
COc1ccccc1-c1[se]c2ccccc2c1I | – | -3.29%
CC(C)(c1ccc(OC[C@@H]2CO2)cc1)c1ccc(OC[C@H]2CO2)cc1 | – | 1.63%
CC[C@@H]1CN2CC[C@@H]1C[C@H]2[C@H](O)c1ccnc2ccc(OC)cc12 | – | 9.73%
C[C@@]12CC[C@H]3[C@@H](CC[C@]4(O)C[C@H](O)CC[C@@]34C=O)[C@]1(O)CC[C@@H]2C1=CC(=O)OC1 | – | 4.3% [at 17 µM]
CCN1C[C@@]2(COC)CC[C@H](OC)[C@]34[C@@H]1[C@]1(OCO[C@@]15C[C@@H](OC)C1C[C@H]3[C@H]5[C@@H]1OC)[C@H](O)[C@@H]24 | – | 2.2% [at 17 µM]
COC(=O)c1ccc2[se]c(CC3CCCCC3)c(I)c2c1 | – | 1.9%
CN(C)C[C@H]1CCCC[C@]1(O)c1cccc(O)c1 | – | -7.52%
CCCCC#N | – | 10.3%
CC(C)(c1ccccc1)c1ccc(O)cc1 | – | 7.15%
O=P1(Oc2ccccc2)CC(O)C(O)C(COCc2ccccc2)O1 (centres undefined) | – | -5.85%
ClCCBr | – | -6.24%
CCCCC(=O)N/N=C/c1c(O)n(CCC2=CCCCC2)c(=O)[nH]c1=O | – | 1.97%
CC[C@H]1CN2CCc3cc(OC)c(OC)cc3[C@@H]2C[C@@H]1C[C@H]1NCCc2cc(OC)c(OC)cc21 | 1.26 µM (active) | –
CCC(C)C(=O)O[C@@H]1C[C@@]2(C)C(c3ccoc3)OC(=O)CC23OC2(C)O[C@@]14[C@@]1(C)C(CC(=O)OC)C5(C)CC1(O)C(O)(C5OC(=O)C1(C)OC1C)C(OC(C)=O)[C@@]34O2 (some centres undefined) | – | -14.6%
O=c1oc2ccccc2c(O)c1C(c1ccccc1O)c1c(O)c2ccccc2oc1=O | – | -0.571%
